Bioassay records: PubChem, National Center for Advancing Translational Sciences (NCATS)
ELG1 DNA repair: blocks ELG1-dependent DNA repair in HEK293T cells. HEK293T ELG1-luciferase reporter, luminescence, 16 h; DNA damage induced by 5-fluorouridine. Potency, µM (top dose mostly 46.1 µM), inactives show top-dose activity change, negative = inhibition, usual class: inhibitors. AID 504467. hit rate 2.3% among 330,000; further: potency means the concentration at half of the fitted maximal effect; nearly all actives have a fitted effect of over 55% in size
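Overnight (16 hr) co-exposure of 2,000 cells/well to 5-fluorouridine and compound at 37 °C preceded detection. Luciferase was quantified via ONE-Glo luminescence; loss of signal denotes inhibition.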
IL1B secr inh: inflammasome signaling inhibition, IL-1 beta readout. THP-1 LPS/ATP IL-1B secretion, AlphaLISA, 16 h; stronger effect = lower value. activity change, % at 57.5 µM. AID 743279. hit rate 4.7% among 360,000; in the data active means activity change below about -50%; inconclusive means mostly about -30% to -49%
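THP-1 cells pretreated 1 hr with compounds (up to 57.5 uM final), then stimulated with LPS (250 ng/mL final) plus ATP (1.25 mM final); secreted IL-1B measured by AlphaLISA after 16 hr, decreased signal indicating inhibition.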
TDP1 cell CPT: DT40-hTDP1 cell growth loss with CPT | chicken DT40 Tdp1-/-;hTDP1 cells + 20 nM CPT, ATP luminescence, 48 h | Potency, µM (doses to about 46.2 µM), inactives show top-dose activity change, negative = growth inhibition, hits mostly inhibitors | hit rate 12% among 420,000 | AID 686979; further: potency means the concentration at half of the fitted maximal effect; nearly all actives have a fitted effect of over 55% in size
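Cell growth measured by CellTiter-Glo luminescence after a minimum 48 h, 37 C compound exposure with 20 nM CPT in Tdp1-knockout DT40 cells stably expressing hTDP1, seeded 400/well; qHTS titration format.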
DT40 TDP1 no CPT: qHTS for Inhibitors of human tyrosyl-DNA phosphodiesterase 1 (TDP1): qHTS in cells in absence of CPT; DT40 Tdp1-/- hTDP1 cells, no CPT, ATP luminescence, 48 h; hit rate 15% among 420,000; Potency, µM (series often up to 46.2 µM), inactives show at the highest dose activity change, negative = growth inhibition, actives largely listed as inhibitors; further: potency means the concentration at half of the fitted maximal effect; nearly all actives have a fitted effect of over 55% in size
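Chicken DT40 Tdp1-/- cells stably complemented with human TDP1 were seeded at 400 cells/well with DMSO in place of 20 nM camptothecin. After compound pinning, cells grew at least 48 hr at 37 °C; viability read by CellTiter-Glo luminescence.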
RORg inh: blocks mouse ROR gamma transcriptional activity; P51450; Drosophila S2 Gal4-RORgamma UAS-luciferase reporter, 20 h; Potency, µM (series often up to 53.6 µM), without a hit: at the top dose activity change, negative = inhibition, most hits filed as inhibitors; hit rate 5.4% among 310,000; further: potency means the concentration at half of the fitted maximal effect; nearly all actives have a fitted effect of over 60% in size
Target sequence (P51450 whole entry, looked up, the tested form may be a part): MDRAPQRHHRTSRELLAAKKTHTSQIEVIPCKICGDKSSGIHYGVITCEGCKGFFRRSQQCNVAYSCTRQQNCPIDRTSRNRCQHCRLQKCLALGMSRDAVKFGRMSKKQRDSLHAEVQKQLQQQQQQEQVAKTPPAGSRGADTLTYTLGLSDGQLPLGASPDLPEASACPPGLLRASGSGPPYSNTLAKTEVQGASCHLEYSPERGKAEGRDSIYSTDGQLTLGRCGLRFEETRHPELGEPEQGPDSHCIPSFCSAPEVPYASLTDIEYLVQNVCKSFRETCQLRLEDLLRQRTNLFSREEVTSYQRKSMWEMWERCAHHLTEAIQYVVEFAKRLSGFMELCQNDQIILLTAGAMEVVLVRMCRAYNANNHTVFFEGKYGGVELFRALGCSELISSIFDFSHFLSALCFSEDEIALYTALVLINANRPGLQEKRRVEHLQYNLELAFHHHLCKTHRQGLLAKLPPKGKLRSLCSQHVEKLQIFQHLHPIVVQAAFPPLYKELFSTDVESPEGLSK
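Luciferase reporter read in Schneider cells carrying Gal4-RORγ (mouse) and UAS-Photinus luciferase; cells given compound 1 h before 700 uM copper sulfate induction, then incubated 20 h at ambient temperature.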
VP16 counter: Gal4-VP16 reporter inhibition counter-screen | Drosophila S2 Gal4-VP16 UAS-luciferase, luminescence, 20 h | AID 2546 | hit rate 3.5% among 310,000 | Potency, µM (series often up to 53.6 µM), for the others: at the top dose activity, negative = inhibition, hits mostly inhibitors;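 further: Gal4-VP16 expression switched on by copper sulfate through the metallothionein promoter; potency means the concentration at half of the fitted maximal effect; nearly all actives have a fitted effect of over 50% in size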
Starred values were filed as active, the others as inactive; ! = not active in a repeat; [ ] = dose if it differs, or a comment. The list is not random: actives were taken first. Their share in the collection is about 21%. Unless noted, the call rests on the fitted dose curve; in most records, active means well fitted curve in the direction sought with a large enough effect; inconclusive means small, poorly fitted or top-dose-only effect, or another doubt; inactive means no such curve, though single readings can be large; an effect the other way counts as inactive or inconclusive. On the % scale 0 is the no-effect control and ±100 the full control effect.

How did O=C(NNC(=O)c1cccc(Cl)c1)NNC(=O)c1cccc(Cl)c1 do in these assays?
ELG1 DNA repair: 12%; IL1B secr inh: 0; TDP1 cell CPT: 0%; DT40 TDP1 no CPT: -10%

Results for COc1ccccc1CNC(=O)c1cnc2sc(N3CCCCCC3)nn2c1=O ?
TDP1 cell CPT: 16µM*; DT40 TDP1 no CPT: 21µM*

How did N#C/C(=C(/O)c1ccc(C(=O)c2ccccc2)cc1)c1nc2ccccc2[nH]1 do in these assays?
ELG1 DNA repair: -2%; IL1B secr inh: 1; TDP1 cell CPT: 2%; DT40 TDP1 no CPT: -22%; RORg inh: 5%; VP16 counter: 14%

What do the screens show for `CCC(C)(C)C(=O)O[C@H]1C[C@@H](C)C=C2C=C[C@H](C)[C@H](CC[C@@H]3C[C@@H](O)CC(=O)O3)[C@H]21`?
ELG1 DNA repair: -3%; IL1B secr inh: 9; TDP1 cell CPT: 3%[21.1 µM]; DT40 TDP1 no CPT: 21µM*!; RORg inh: 17%; VP16 counter: -12%

How did NS(=O)(=O)c1ccc(CCNC(=O)CC(c2ccccc2)c2ccccc2)cc1 do in these assays?
ELG1 DNA repair: 4%; IL1B secr inh: 12; TDP1 cell CPT: -7%; DT40 TDP1 no CPT: -2%; RORg inh: 17%; VP16 counter: inconclusive

What do the screens show for `O=C(N/N=C/c1ccc[nH]1)c1cc(-c2cccs2)nc2ccccc12`?
ELG1 DNA repair: inconclusive; IL1B secr inh: 15; TDP1 cell CPT: inconclusive; DT40 TDP1 no CPT: 21µM*; RORg inh: 2.8µM*; VP16 counter: 6.3µM*

What do the screens show for `COc1cccc(N=c2oc3c(C)ncc(CO)c3cc2C(=O)Nc2ccccc2OC)c1`?
ELG1 DNA repair: 1%; RORg inh: 0%; VP16 counter: -6%

What do the screens show for `CN(c1ccccc1C(=O)O)S(C)(=O)=O`?
ELG1 DNA repair: 1%; IL1B secr inh: -1; TDP1 cell CPT: 10%; DT40 TDP1 no CPT: -7%; RORg inh: -3%; VP16 counter: 2%

What do the screens show for `Cc1ccccc1NC(=O)c1c(C)nc(SCC(=O)OCc2ccccc2)c(C#N)c1-c1ccc(F)cc1`?
ELG1 DNA repair: inconclusive; IL1B secr inh: 6; TDP1 cell CPT: inconclusive; DT40 TDP1 no CPT: 15µM*; RORg inh: 12%; VP16 counter: -7%

Results for O=C1c2cccc3cc([N+](=O)[O-])cc(c23)C(=O)N1CC1CCCO1 (stereo unspecified) ?
ELG1 DNA repair: -2%; IL1B secr inh: -72*; TDP1 cell CPT: 7.3µM*; DT40 TDP1 no CPT: 6.5µM*; RORg inh: -13%; VP16 counter: 2%

What do the screens show for `CCN(Cc1cc(=O)n2cc(Cl)c(C)c(Cl)c2n1)Cc1nc2ccccc2c(=O)[nH]1`?
ELG1 DNA repair: inconclusive; IL1B secr inh: 33; TDP1 cell CPT: -7%; DT40 TDP1 no CPT: 18µM*; RORg inh: 13µM*; VP16 counter: inconclusive

How did Nc1nc(-c2ccc(-c3ccccc3)cc2)cs1 do in these assays?
ELG1 DNA repair: inconclusive; IL1B secr inh: 23; TDP1 cell CPT: -21%; DT40 TDP1 no CPT: -17%; RORg inh: inconclusive; VP16 counter: 22µM*

Results for COC(=O)c1cc2c(cc1NC(=O)c1cnn(-c3ccccc3)c1-n1cccc1)OCO2 ?
TDP1 cell CPT: -26%; DT40 TDP1 no CPT: -17%

Results for CCCc1nnc(NC(=O)CCC(=O)N2CCC(Cc3ccccc3)CC2)s1 ?
ELG1 DNA repair: 3%; IL1B secr inh: 17; TDP1 cell CPT: 26µM*; DT40 TDP1 no CPT: 21µM*; RORg inh: -21%; VP16 counter: 4%

How did COc1ccc(-c2cc(C(=O)NC3CCCC3)c3ccccc3n2)cc1 do in these assays?
ELG1 DNA repair: -16%; IL1B secr inh: 13; TDP1 cell CPT: inconclusive; DT40 TDP1 no CPT: inconclusive; RORg inh: inconclusive; VP16 counter: 12%

How did C#C[C@]1(O)CC[C@H]2[C@H]3CCC4=Cc5oncc5C[C@]4(C)[C@@H]3CC[C@]21C do in these assays?
TDP1 cell CPT: 9%; DT40 TDP1 no CPT: inconclusive; RORg inh: 0%; VP16 counter: -7%

Results for COc1ccc(C(=O)NCCn2cc(SCC(=O)Nc3cc(C)on3)c3ccccc32)cc1OC ?
ELG1 DNA repair: inconclusive; IL1B secr inh: -10; TDP1 cell CPT: inconclusive; DT40 TDP1 no CPT: inconclusive; RORg inh: -4%; VP16 counter: -3%

Results for CC1=NN(C(=O)c2c(Br)c(C)nn2C)C(O)(C(F)(F)F)C1 (stereo unspecified) ?
ELG1 DNA repair: 4%; IL1B secr inh: 90; TDP1 cell CPT: 1.2µM*; DT40 TDP1 no CPT: 1µM*; RORg inh: 20µM*; VP16 counter: inconclusive

What do the screens show for `CCOc1ccccc1NC(=O)C(OC(=O)c1ccc(CC)cc1)c1ccccc1` (stereo unspecified)?
ELG1 DNA repair: -4%; IL1B secr inh: 4; TDP1 cell CPT: 16µM*; DT40 TDP1 no CPT: inconclusive; RORg inh: 34%; VP16 counter: -15%

Results for Nc1ccc2nc(N3CCOCC3)sc2c1 ?
ELG1 DNA repair: inconclusive; IL1B secr inh: -2; TDP1 cell CPT: -27%; DT40 TDP1 no CPT: -8%; RORg inh: -34%; VP16 counter: -11%

Results for O=C(Nc1ccc(N2CCOCC2)c(Cl)c1)c1c(F)c(F)c(F)c(F)c1F ?
ELG1 DNA repair: -15%; IL1B secr inh: -12; TDP1 cell CPT: 23µM*; DT40 TDP1 no CPT: 16µM*; RORg inh: -38%; VP16 counter: inconclusive

What do the screens show for `CNc1cnc(-c2ccc(F)c(F)c2F)cn1`?
IL1B secr inh: 13; TDP1 cell CPT: 0%; DT40 TDP1 no CPT: 3%

Results for c1ccc(C[C@H]2CN=C(Nc3ccccc3)N2CCCC2CCCCC2)cc1 ?
ELG1 DNA repair: 16%; IL1B secr inh: -17; TDP1 cell CPT: inconclusive; DT40 TDP1 no CPT: 16µM*

How did O=C(Nc1ccccc1Cl)c1cc(C2CCCN(S(=O)(=O)c3cccs3)C2)on1 (stereo unspecified) do in these assays?
IL1B secr inh: 25; TDP1 cell CPT: -23%; DT40 TDP1 no CPT: -12%

What do the screens show for `O=C(c1cc(-c2ccccc2)nc2ccccc12)N1CCOCC1`?
ELG1 DNA repair: 14%; IL1B secr inh: 15; TDP1 cell CPT: 3%; DT40 TDP1 no CPT: -8%; RORg inh: -35%; VP16 counter: -7%

Results for O=C(Cn1cc(C(=O)C(=O)N2CCOCC2)c2ccccc21)Nc1cccc(C(F)(F)F)c1 ?
IL1B secr inh: -17; TDP1 cell CPT: inconclusive; DT40 TDP1 no CPT: inconclusive

What do the screens show for `N#C/C(=C\c1ccccc1Br)C(=O)NC1CC1`?
ELG1 DNA repair: -4%; IL1B secr inh: -9; TDP1 cell CPT: inconclusive; DT40 TDP1 no CPT: -26%; RORg inh: -9%; VP16 counter: -4%

What do the screens show for `COc1ccc(NC(=O)CSc2nc3ccccc3n2CC(=O)N(C)c2ccc(F)cc2)cc1`?
TDP1 cell CPT: inconclusive; DT40 TDP1 no CPT: 15µM*
